Here are results for 50 molecules from ChEMBL document CHEMBL3988442, “University of Dundee, Small-Polar-MMV Screening Library” (2021).

The test system of this experiment is Trypanosoma brucei. Description: Trypanosoma brucei 72 hour study. The class given is functional, organism-based. On the set-up: scale not given: in the data most compounds retested in dose-response had high values.

In all, about 66,000 compounds went through this assay and about 960 (1.5%) showed an effect of 50% or more. For the sample, strong results were picked, then their nearest neighbours and some compounds at random.

Regarding `COCCNc1cc(-c2cccc(C(=O)O)c2C)c2cc[nH]c2n1`, the “Percent Effect” value (30 µM, 30.03 µM) was -15.23%.
`COCC(=O)N1CC[C@@H]2O[C@@H](C)C[C@H]2C1`: the “Percent Effect” value (30.3 µM, […]) came out at 51.97%.
`COCC(=O)N1CC[C@H]2C[C@H](C)O[C@@H]2C1`: the “Percent Effect” value (30 µM, 30.03 µM) was found to be 19.11%.
As to `COCC(=O)N1CC[C@H]2O[C@@H](C)C[C@H]2C1`, the “Percent Effect” value (30.3 µM, […]) is -22.84%.
For the molecule `O=C(O)C(F)(F)F.c1cnc(NCc2nnn3c2CN(Cc2cccs2)CCC3)nc1`, for the setting “30 µM, 30.03 µM”, the “Percent Effect” value is -17.42%.
For `Cc1occc1C(=O)N1CCC2(CCN(C(=O)c3cccnc3)C2)CC1.O=C(O)C(F)(F)F`, the “Percent Effect” value (30.3 µM, […]) is -37.63%.
Still for that read-out and setting: with `CC(C)C[C@H](N)COc1cccc(F)c1Oc1ccccc1` the figure was 100.2%.
For the molecule `NCc1ccc(Oc2cccc(Cl)c2Cl)cc1`, for the setting “30 µM, 30.03 µM”, the “Percent Effect” value is reported as -54.14%.
Still for that read-out and setting: as for `CC(CNS(N)(=O)=O)Oc1cccc(Cl)c1` (stereo unspecified), the figure is -29.05%.
Regarding `Cc1ccc(Oc2c(F)cccc2OC[C@@H](N)CC(C)C)cc1`, the “Percent Effect” value (30.3 µM, […]) stood at 99.61%.
Take `COc1ccccc1C(N)CC(C)C` (stereo unspecified): where the note is “30 µM, 30.03 µM”, the “Percent Effect” value is listed as -12.31%.
Same read-out and setting: with `CC(CNS(C)(=O)=O)Oc1cccc(Cl)c1` (stereo unspecified) the figure was -19.79%.
The same measure, in the same setting: as for `CCOc1ccccc1C(N)CC(C)C` (stereo unspecified), the figure is -21.09%.
Turning to `CNCc1cc(F)ccc1Oc1ccc(Cl)cc1`, the “Percent Effect” value (30.3 µM, […]) is recorded as -18.58%.
For `CC(C)COc1ccccc1C(N)CC(C)C` (stereo unspecified), the “Percent Effect” value (30 µM, 30.03 µM) is -18.48%.
As for `CC(C)C[C@H](N)COc1cccc(F)c1Oc1cccc(Cl)c1`, under “30.3 µM, […]”, the “Percent Effect” value is reported as 99.87%.
For the molecule `CCCOc1ccccc1C(N)CC(C)C` (stereo unspecified), the “Percent Effect” value (30 µM, 30.03 µM) was -40.73%.
`CC(C)C[C@H](N)COc1cccc(F)c1Oc1ccc(Cl)cc1`: the “Percent Effect” value (30.3 µM, […]) is reported as 100.5%.
Regarding `Cc1ccc(NC2CCN(C(=O)CCc3ccncc3)CC2)nn1`, the “Percent Effect” value by setting is: (30.3 µM, […]) 5.448%; (10 mM, 10 mM as filed; unlikely as a test dose) -59.85%.
As to `CC(CNCc1ccc2c(c1)n(C)c(=O)n2C)Oc1ccccn1.Cl` (stereo unspecified), the “Percent Effect” value (30 µM, 30.03 µM) is -26.55%.
Take `CCn1nc(C)c2ccn(CC(=O)NC3CC3)c(=O)c21`: the “Percent Effect” value (30 µM, 30.03 µM) is given as -19.49%.
Turning to `c1ccc(-c2nc(CNCCn3cccn3)cs2)nc1`, where the note is “30.3 µM, […]”, the “Percent Effect” value is on record as -32.04%.
The same measure, in the same setting: with `CCn1ncc(CN2CCCC(n3c(=O)oc4ccccc43)C2)c1C.Cl` (stereo unspecified) the figure was 17.06%.
Consider `CCc1ccc(C(=O)Nc2ccc3c(c2)N(C)CCN(C)C3)o1`, for which the “Percent Effect” value (30 µM, 30.03 µM) was -2.445%.
With `CCN1CCOCC2(CCCN(C(=O)c3ccccc3F)C2)C1.O=C(O)C(F)(F)F` (stereo unspecified), the “Percent Effect” value (30.3 µM, […]) is -73.72%.
As to `CO[C@H]1CC[C@H]2[C@H]1OCCN2Cc1ccc(F)c(F)c1.O=C(O)C(F)(F)F`, the “Percent Effect” value (30.3 µM, […]) was -36.53%.
With `CCN1CC2(CC1=O)CN(Cc1cnn(C)c1)CCN(C(=O)N(C)C)C2.O=C(O)C(F)(F)F` (stereo unspecified), for the setting “30 µM, 30.03 µM”, the “Percent Effect” value is given as -27.29%.
Turning to `CC(=O)NCC1CCN(C(=O)c2c(C)[nH]c3ccc(Cl)cc23)CC1`, the “Percent Effect” value (30.3 µM, […]) amounted to 4.898%.
Same read-out and setting: with `C[C@@H](CO)Nc1nccc(-c2cnc3sc(Cl)cn3c2=O)n1` the figure was 8.201%.
Regarding `CCc1nc(C)c(C(=O)NCC2COc3cc(OC)ccc3C2)o1` (stereo unspecified), the “Percent Effect” value (30 µM, 30.03 µM) was determined as 22.43%.
Same read-out and setting: as for `O=C1CCCCN1CCc1nc(-c2cccnn2)no1`, the figure is -7.651%.
Same read-out and setting: as for `CC(C)CNC(=O)[C@H]1C[C@@H]2CN(C(=O)NCCc3ccccc3)C[C@H]1O2`, the figure is 5.175%; as for `O=S1(=O)CCC(S(=O)(=O)c2cccc(S(=O)(=O)N3CCOCC3)c2)C1` (stereo unspecified), -4.748%.
Turning to `Fc1cccc(CN2CCC[C@H](Cn3nnc(-c4ccccn4)n3)C2)c1`, the “Percent Effect” value (30.3 µM, […]) is -22.29%.
Still for that read-out and setting: with `Fc1ccccc1CN1CCC[C@H](Cn2nnc(-c3cccs3)n2)C1` the figure was 82.08%.
Still for that read-out and setting: with `Fc1ccccc1CN1CCC[C@@H](Cn2nnc(-c3cccs3)n2)C1` the figure was -5.522%; with `COc1cccc(CN2CCCC3(CCN(C(=O)N4CCCC4)C3)C2)c1.O=C(O)C(F)(F)F` (stereo unspecified), -29.29%; with `COCCC1(C(=O)O)CCCN(C(=O)c2cc(Cl)ccc2F)C1` (stereo unspecified), -11.98%.
On to `COc1ccc(-n2cnnc2SCC(=O)NC(C)C)cn1`, for which the “Percent Effect” value (30 µM, 30.03 µM) is 21.81%.
Consider `CCC(C)Sc1nncn1-c1ccc(OC)nc1` (stereo unspecified), for which the “Percent Effect” value (30 µM, 30.03 µM) was determined as 74.74%.
Same read-out and setting: as for `COc1ccc(-n2cnnc2SCC(=O)N(C)C(C)C)cn1`, the figure is 19.1%.
Turning to `CCOC(=O)[C@]12CCCN(Cc3cccs3)C[C@H]1CN(C(C)=O)C2.O=C(O)C(F)(F)F`, the “Percent Effect” value (30.3 µM, […]) is reported as -10.51%.
Consider `Cn1cc(N2Cc3nc(N4CCOCC4)ncc3C2=O)cn1`, for which the “Percent Effect” value (30.3 µM, […]) is -24.66%.
In the case of `COc1cc(CNCc2ccc(-n3nc(C)cc3C)nc2)cc(OC)c1`, under “30.3 µM, […]”, the “Percent Effect” value was determined as 5.745%.
Still for that read-out and setting: as for `Cc1cc(C)n(-c2ccc(CNCc3ccc(F)cc3F)cn2)n1`, the figure is 61.76%.
For the molecule `Cc1cc(C)n(-c2ccc(CNCc3ccc(OC(C)C)cc3)cn2)n1`, the “Percent Effect” value (30 µM, 30.03 µM) is listed as -15.45%.
On the same count and under the same terms, as for `COc1ccc(C)cc1CNCc1ccc(-n2nc(C)cc2C)nc1`, the figure is -31.15%; as for `CNC(=O)COc1ccc(CNCc2ccc(F)cc2F)cc1`, 4.908%.
For the molecule `Cc1cc(C)n(-c2ccc(CNCc3ccc(F)c(F)c3)cn2)n1`, the “Percent Effect” value (30.3 µM, […]) was 53.31%.
As to `Cc1cc(C)n(-c2ccc(CNCc3cccc(C#N)c3)cn2)n1`, for the setting “30.3 µM, […]”, the “Percent Effect” value stood at 62.16%.
